From PubChem BioAssay
DAX1 inh-1: NR0B1 (DAX1) inhibition; HEK293 Gal4-DAX1 luciferase reporter, luminescence; hit rate 0.99% among 340,000; inhibition, % at 6.75 µM; AID 504766;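 active = inhibition above the mean over all tested compounds plus 3 SD, cut at about 4.2% in these data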;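 note: inhibition shows as a rise in luminescence from relieved DAX1 repression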
hcDAF-12 act: activates DAF-12 receptor from parasite H. contortus; HEK293 hcDAF-12 lit1-tk-luc reporter, luminescence; 0% DMSO, 100% Δ7-dafachronic acid; activation, % at 6.8 µM; hit rate 1.4% among 370,000; AID 652067;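 active = activation above the mean of all tested compounds plus 3 SD, cut at about 5.5% in these data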
DAX1 inh-2: inhibitors of DAX1 repression of SF-1 activated StAR promoter. HEK293T StAR-luciferase reporter, SF-1/DAX-1 repression relief. inhibition, % at 6.8 µM. hit rate 1.1% among 370,000. AID 652010;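 active = inhibition above the mean over all tested compounds plus 3 SD, cut at about 3.6% in these data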;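 note: higher inhibition means more luminescence from relief of DAX-1 repression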
ssDAF12 agonist: activators of S. stercoralis DAF-12 nuclear receptor; HEK293 ssDAF-12/GRIP1 lit1-tk-luc reporter, luminescence; % of 3 µM dafachronic acid response; activation, % at 6.8 µM; hit rate 1% among 370,000; AID 652126;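 active = activation above the mean over all tested compounds plus 3 SD, cut at about 0.9% in these data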
Wee1 stabilizer: inhibitors of human Wee1 degradation; P30291; HeLa Luc-Wee1K328M stability, luciferase luminescence; 100% = proteasome inhibitor MG132 effect; reporter increase, % at 5 µM; hit rate 1.2% among 220,000;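 active = activation above the mean of all tested compounds plus 3 SD, set per screening run, cut at about 8.8% in these data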;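 note: cells exposed to compound for 20 h before luminescence read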
Target sequence (P30291 whole entry K328M): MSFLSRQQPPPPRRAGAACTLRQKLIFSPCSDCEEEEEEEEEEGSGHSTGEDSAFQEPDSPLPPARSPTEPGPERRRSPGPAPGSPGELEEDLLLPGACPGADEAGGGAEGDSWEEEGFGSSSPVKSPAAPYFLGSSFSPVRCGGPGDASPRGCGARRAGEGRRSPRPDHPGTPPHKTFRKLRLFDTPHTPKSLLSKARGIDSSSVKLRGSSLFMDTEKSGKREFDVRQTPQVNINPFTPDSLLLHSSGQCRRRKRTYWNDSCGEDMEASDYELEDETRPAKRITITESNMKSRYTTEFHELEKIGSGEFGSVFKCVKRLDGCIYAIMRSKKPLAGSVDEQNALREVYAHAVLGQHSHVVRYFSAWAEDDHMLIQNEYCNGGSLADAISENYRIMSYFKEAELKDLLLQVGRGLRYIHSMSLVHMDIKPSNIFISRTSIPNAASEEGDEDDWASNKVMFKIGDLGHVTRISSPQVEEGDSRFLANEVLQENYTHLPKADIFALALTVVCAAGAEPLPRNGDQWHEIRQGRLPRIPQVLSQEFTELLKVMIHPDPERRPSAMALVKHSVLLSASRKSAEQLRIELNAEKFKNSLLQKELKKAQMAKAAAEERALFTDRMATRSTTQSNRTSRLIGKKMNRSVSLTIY
hgDAF12 agonist: hgDAF-12 agonism, primary luciferase screen; HEK293 GAL4-hgDAF12 UAS-luciferase reporter, agonist luminescence; normalized to butyrate control; activation, % at 6.8 µM; hit rate 1.8% among 370,000;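 active = activation above a cutoff set at the mean of all screened compounds plus 3 SD, cut at about 10% in these data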
Large screens that a line does not name were inactive; ! = not confirmed by another sample. The list is not random: actives were taken first. Their share in the collection is about 4.6%.

COc1ccc2oc(C(=O)C3CC3)c(N)c2c1	Wee1 stabilizer 9.6
O=C(NCc1cccnc1)Nc1cccc(NC(=O)NCc2cccnc2)c1	none
Nc1nc2c(ncn2[C@@H]2O[C@H](CNCC3=Cc4cc(O)ccc4OC3)[C@@H](O)[C@H]2O)c(=O)[nH]1	none (no result: DAX1 inh-1, Wee1 stabilizer)
CCCn1nnc(NC(=O)c2ccccc2Br)n1	none
O=C(Nc1nccs1)c1ccc(COc2ccccc2)o1	hgDAF12 agonist 11 (no result: Wee1 stabilizer)
Fc1ccc(CNCC2CCCO2)cc1 (centres undefined)	DAX1 inh-1 4.3 (no result: Wee1 stabilizer)
CCOC(=O)c1sc2nc(NC(=O)C3CC3)sc2c1C	none
Nc1cc(-c2ccccc2)ccc1O	Wee1 stabilizer 10!
COc1cccc(-c2noc(CCC(=O)N3CCN(c4cc(C)ccc4C)CC3)n2)c1	none (no result: Wee1 stabilizer)
CCCCn1c(N)c(N(CC)C(=O)COc2ccc(C#N)cc2)c(=O)[nH]c1=O	ssDAF12 agonist 1.3 (no result: Wee1 stabilizer)
O=C(NC1CCCC1)C1C(c2ccc(C(F)(F)F)cc2)=Nc2ccccc2N1C(=O)c1ccco1 (centres undefined)	hcDAF-12 act 5.6 (no result: DAX1 inh-1, Wee1 stabilizer)
Cc1cccc(NS(=O)(=O)c2ccc(C)c(C(=O)N(C)C3CCN(C)CC3)c2)c1	none (no result: Wee1 stabilizer)
CCN(CC)C(=O)c1ccc2c(c1)N(Cc1ccccc1)C(=O)CS2=O (centres undefined)	DAX1 inh-1 4.7
O=C1CCCCCN1CP(=O)(O)CCc1ccccc1	none
CCOc1ccc(S(=O)(=O)Nc2ccc(O)c(Sc3ncn[nH]3)c2)cc1	Wee1 stabilizer 29
O=C(Nc1ccc(OC(F)F)cc1)c1cc(S(=O)(=O)N2CCOCC2)ccc1N1CCCC1	none (no result: Wee1 stabilizer)
O=C(Cc1ccc(F)cc1)Nc1nccs1	none (no result: Wee1 stabilizer)
OCC1OC(n2cnc3c(SCc4ccccc4)ncnc32)C(O)C1O (centres undefined)	none (no result: Wee1 stabilizer)
COc1cc(CC(=O)N2c3ccccc3N=C(c3ccccc3)C2C(=O)NCc2ccccc2)cc(OC)c1 (centres undefined)	none (no result: DAX1 inh-1, Wee1 stabilizer)
CCCCc1cc(=O)oc2cc(OCC(=O)Nc3cccnc3)c(Cl)cc12	none (no result: Wee1 stabilizer)
CC(C)OC(=O)CCCCCN1C(=O)CSC1=S	Wee1 stabilizer 9.0
CCOc1cc(C(=S)N2CCOCC2)ccc1OC(=O)/C=C/c1ccc(OC)c(OC)c1	hgDAF12 agonist 11
O=C(CN1C(=O)C(=O)N(CCC2=CCCCC2)C1=O)Nc1ccc(F)cc1F	none (no result: Wee1 stabilizer)
CCN(CC)CCn1c2c(c(SCC(=O)Nc3ccc(F)c(F)c3)nc1=O)CCC2	none (no result: Wee1 stabilizer)
CCN(CC)c1cc(-c2ccccc2)ncn1	none
COC(=O)/C=C/c1sc2nc(C)cc(C)c2c1N=CN(C)C	hcDAF-12 act 5.6 (no result: DAX1 inh-1)
Cc1ccccc1C(=O)N/N=C1/SCC(=O)N1Cc1ccccc1	ssDAF12 agonist 16
O=C(c1ccccc1)c1cnc(Nc2ccccc2Cl)s1	DAX1 inh-1 6.8 (no result: hcDAF-12 act, DAX1 inh-2, ssDAF12 agonist, hgDAF12 agonist)
C/[N+]([O-])=C/c1c(OCc2ccccc2)ccc2ccccc12	none (no result: Wee1 stabilizer)
O=C(CN1C(=O)c2cccc([N+](=O)[O-])c2C1=O)N1CCc2ccccc2C1	none (no result: Wee1 stabilizer)
O=S(=O)(c1ccc(Cl)s1)N1CCC(c2cn3ccccc3n2)CC1	none (no result: DAX1 inh-1, Wee1 stabilizer)
O=[N+]([O-])c1ccc(NC(=S)N/C(=N/CS(=O)(=O)c2ccccc2)c2ccccc2)cc1	none
Cc1cc(NC(=O)c2cc(CC(C)C)on2)no1	none
COc1cccc(C(=O)Cn2c(=O)n(CCC(=O)NCC3CCCO3)c(=O)c3cc(OC)c(OC)cc32)c1 (centres undefined)	none
Cc1c(C(=O)O)cc(C(C)(C)C)n1CCSCCO	DAX1 inh-1 6.8
COC1OC(CO)C(N(C)C(C)=O)C1O (centres undefined)	DAX1 inh-1 4.8 (no result: Wee1 stabilizer)
Cc1cc(OCCN2CCCC2)ccc1[N+](=O)[O-]	ssDAF12 agonist 1.1
CCc1noc(C)c1C(=O)N(CCC(C)C)c1c(N)n(Cc2ccccc2)c(=O)[nH]c1=O	none (no result: Wee1 stabilizer)
Cn1cnnc1SCC(=O)NNC(=O)c1ccc([N+](=O)[O-])cc1	none (no result: Wee1 stabilizer)
CCC(CC)C(=O)Nc1cccc(C(=O)c2ccccc2)c1	Wee1 stabilizer 9.4
COc1cccc2cc(-c3csc(CCn4nc(C)cc4C)n3)c(=O)oc12	none
COc1cc(F)ccc1-c1cc(C(=O)NCc2ccc(C(F)(F)F)cc2)[nH]n1	none (no result: DAX1 inh-1, Wee1 stabilizer)
O=C(N/N=C/c1ccc2c(c1)OCO2)c1ccc2c(c1)OCCO2	hgDAF12 agonist 13
COC(=O)/C(=C/c1cn(C)c2ccccc12)[N+](=O)[O-]	none (no result: DAX1 inh-1, hcDAF-12 act, DAX1 inh-2, ssDAF12 agonist, hgDAF12 agonist)
CCn1nc(C(=O)OCC(=O)Nc2nc(-c3ccc(OC)cc3)cs2)c2ccccc2c1=O	hgDAF12 agonist 11
Cn1nnnc1SCC(=O)N1CCN(C(=O)c2ccco2)CC1	DAX1 inh-1 4.3
CCCc1cc(C(=O)NNC(=S)Nc2cccc(C)c2)cs1	hgDAF12 agonist 11
COc1ccc(/C=C/c2nc(-c3ccccc3O)n(-c3ccccc3)n2)cc1	none
CCOC(=O)N1CCN(C(C(=O)NC2CCCC2)c2cccc(OC)c2OC)CC1 (centres undefined)	none (no result: DAX1 inh-1, Wee1 stabilizer)
COC(=O)/C(=C/c1cn(C(C)=O)c2ccccc12)[N+](=O)[O-]	hcDAF-12 act 5.7 (no result: DAX1 inh-1)
Cc1ccc(S(=O)(=O)N(C)C[C@@H]2Oc3ccc(NC(=O)Cn4cnnn4)cc3C(=O)N([C@@H](C)CO)C[C@H]2C)cc1	none (no result: Wee1 stabilizer)
Cc1ccc(C(=O)NC(=S)Nc2cccnc2Cl)cc1	hgDAF12 agonist 12.4 (no result: Wee1 stabilizer)
Cc1cccc(NC(=O)Cn2c(O)c(N=NC(=O)c3ccccc3O)c3ccccc32)c1	hcDAF-12 act 6.0
CCOC(=O)C1CCCN(C(=O)c2ccc(-c3ccccc3Cl)o2)C1 (centres undefined)	DAX1 inh-2 4.3 (no result: Wee1 stabilizer)
Cc1ccc(Nc2cc(C)nc(-c3ccccc3O)n2)cc1	hgDAF12 agonist 12.5
Cc1noc(C)c1S(=O)(=O)N(C)C[C@H]1Oc2ccc(NS(=O)(=O)c3cn(C)cn3)cc2C(=O)N([C@H](C)CO)C[C@@H]1C	none (no result: Wee1 stabilizer)
O=C(COC(=O)c1cnccn1)NCCc1ccc(Cl)cc1	none (no result: Wee1 stabilizer)
COc1cccc(/C=C2\Oc3ccc(O)cc3C2=O)c1O	hcDAF-12 act 6.0, DAX1 inh-2 4.0, ssDAF12 agonist 1.8 (no result: Wee1 stabilizer)
O=C(CN1CCN(c2cnn(-c3ccccc3)c(=O)c2Cl)CC1)NC1CCS(=O)(=O)C1 (centres undefined)	none (no result: Wee1 stabilizer)
O=C(CCCCl)N1CCc2[nH]c3ccccc3c2C1	hcDAF-12 act 5.6 (no result: Wee1 stabilizer)
Cc1ccc(C(=O)NCC(=O)N2CCCCCC2)cc1	none (no result: Wee1 stabilizer)
CC(C)C[C@H]1CN([C@@H](Cc2ccc(O)cc2)CN2CCC[C@H]2CN2C(=O)C(=O)NC[C@@H]2Cc2ccc(O)cc2)C(=O)C(=O)N1CCc1ccccc1	none (no result: DAX1 inh-1, Wee1 stabilizer)
Cn1c(C(=O)c2ccccc2[N+](=O)[O-])nc2ccccc21	hcDAF-12 act 5.8
Clc1ccc(-c2nnc(NC3=NCCCCC3)o2)cc1	hcDAF-12 act 6.1
COc1cccc(NC(=O)c2nnn(CCc3ccccc3)c2N)c1	DAX1 inh-1 6.0
